Source: PMC5540273 (PLoS ONE, 2017)
Values joined by “and” are separate entries in the source; they are usually repeats but may differ in a detail not shown here. Equal values may be shown once. Read-outs that look alike come from different tables or passages of the source.

Experiments:
TAOK2 = settings: concentration: 1 μM, replicates: in singlicate; n = 1
TAOK3 = settings: concentration: 1 μM, replicates: in singlicate, n = 1
TBK1 = settings: concentration: 1 μM, replicates: in singlicate, n = 1
TEC = settings: concentration: 1 μM, replicates: in singlicate, n = 1
TESK1 = settings: concentration: 1 μM, replicates: in singlicate, n = 1
TGFBR1 = settings: n = 1
TGFBR2 = settings: concentration: 1 μM, replicates: in singlicate, n = 1
TIE1 = settings: concentration: 1 μM, replicates: in singlicate, n = 1
TIE2 = tested on: T1, TIE2; settings: concentration: 1 μM, replicates: in singlicate, n = 1
T1 construct: gene TEK

TLK1 = settings: concentration: 1 μM, replicates: in singlicate, n = 1
TLK2 = settings: concentration: 1 μM, replicates: in singlicate, n = 1
TNIK = settings: concentration: 1 μM, replicates: in singlicate, n = 1
TNK1 = settings: concentration: 1 μM, replicates: in singlicate, n = 1
TNK2 = settings: concentration: 1 μM, replicates: in singlicate, n = 1
TNNI3K = settings: concentration: 1 μM, replicates: in singlicate, n = 1
TRKA = tested on: T2, TRKA; settings: concentration: 1 μM, replicates: in singlicate, n = 1
T2 construct: gene NTRK1

TRKB = settings: concentration: 1 μM, replicates: in singlicate, n = 1
TRKC = tested on: T3, TRKC; settings: concentration: 1 μM, replicates: in singlicate, n = 1
T3 construct: gene NTRK3

TRPM6 = settings: concentration: 1 μM, replicates: in singlicate, n = 1
TSSK1B = settings: concentration: 1 μM, replicates: in singlicate, n = 1
[1] = concentration: 1 μM, replicates: in singlicate
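Also: KINOMEscan kinase panel screen.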

NS(=O)(=O)c1cccc(-c2ccc3ncc(N4CCOCC4)nc3c2)c1 [GSK1535721]
%Inh (TAOK2): 0% | %Inh (TAOK3): 4% | %Inh (TBK1): 17% | %Inh (TEC): 18% | %Inh (TESK1): 0% | %Inh (TGFBR1; [1]): 6% | %Inh (TGFBR2): 0% | %Inh (TIE1): 0% | %Inh (TIE2): 0% | %Inh (TLK1): 9% | %Inh (TLK2): 8% | %Inh (TNIK): 34% | %Inh (TNK1): 0% | %Inh (TNK2): 2% | %Inh (TNNI3K): 14% | %Inh (TRKA): 37% | %Inh (TRKB): 0% | %Inh (TRKC): 5% | %Inh (TRPM6): 0% | %Inh (TSSK1B): 0%

C[C@@H](Oc1cc(-n2cnc3ccc(NC(=O)NC(C)(C)C)cc32)sc1C(N)=O)c1ccccc1Cl [GSK346294]
%Inh (TAOK2): 2% | %Inh (TAOK3): 0% | %Inh (TBK1): 27% | %Inh (TEC): 20% | %Inh (TESK1): 0% | %Inh (TGFBR1; [1]): 0% | %Inh (TGFBR2): 4% | %Inh (TIE1): 3% | %Inh (TIE2): 0% | %Inh (TLK1): 21% | %Inh (TLK2): 0% | %Inh (TNIK): 0% | %Inh (TNK1): 0% | %Inh (TNK2): 9% | %Inh (TNNI3K): 13% | %Inh (TRKA): 33% | %Inh (TRKB): 0% | %Inh (TRKC): 0% | %Inh (TRPM6): 0% | %Inh (TSSK1B): 20%

Cc1ccc(C(=O)NCC(N)=O)cc1-n1c(C)cc(OCc2ccc(F)cc2F)c(Br)c1=O
%Inh (TAOK2): 7% | %Inh (TAOK3): 0% | %Inh (TBK1): 36% | %Inh (TEC): 13% | %Inh (TESK1): 31% | %Inh (TGFBR1; [1]): 36% | %Inh (TGFBR2): 26% | %Inh (TIE1): 0% | %Inh (TIE2): 0% | %Inh (TLK1): 0% | %Inh (TLK2): 0% | %Inh (TNIK): 0% | %Inh (TNK1): 0% | %Inh (TNK2): 15% | %Inh (TNNI3K): 14% | %Inh (TRKA): 0% | %Inh (TRKB): 0% | %Inh (TRKC): 0% | %Inh (TRPM6): 0% | %Inh (TSSK1B): 26%

NS(=O)(=O)CCc1cccc(Nc2nccc(-c3c(-c4cccc(NC(=O)c5c(F)cccc5F)c4)nn4ccccc34)n2)c1 [GSK336735]
%Inh (TAOK2): 32% | %Inh (TAOK3): 88% | %Inh (TBK1): 15% | %Inh (TEC): 95.6% | %Inh (TESK1): 50% | %Inh (TGFBR1; [1]): 3% | %Inh (TGFBR2): 20% | %Inh (TIE1): 96.8% | %Inh (TIE2): 91.1% | %Inh (TLK1): 8% | %Inh (TLK2): 2% | %Inh (TNIK): 85% | %Inh (TNK1): 100% | %Inh (TNK2): 89% | %Inh (TNNI3K): 48% | %Inh (TRKA): 0% | %Inh (TRKB): 19% | %Inh (TRKC): 11% | %Inh (TRPM6): 56% | %Inh (TSSK1B): 28%

Cc1c2ccc(N(C)c3ccnc(Nc4cccc(S(N)(=O)=O)c4)n3)cc2nn1Cc1ccccc1.Cl.Cl [GW787226]
%Inh (TAOK2): 72% | %Inh (TAOK3): 0% | %Inh (TBK1): 35% | %Inh (TEC): 11% | %Inh (TESK1): 15% | %Inh (TGFBR1; [1]): 0% | %Inh (TGFBR2): 63% | %Inh (TIE1): 92.2% | %Inh (TIE2): 77% | %Inh (TLK1): 0% | %Inh (TLK2): 12% | %Inh (TNIK): 88% | %Inh (TNK1): 62% | %Inh (TNK2): 0% | %Inh (TNNI3K): 3% | %Inh (TRKA): 0% | %Inh (TRKB): 0% | %Inh (TRKC): 0% | %Inh (TRPM6): 41% | %Inh (TSSK1B): 1%

O=C1NC(=O)C(N2CCc3ccccc32)=C1c1cccc(Cl)c1 [SB-408010]
%Inh (TAOK2): 0% | %Inh (TAOK3): 0% | %Inh (TBK1): 0% | %Inh (TEC): 0% | %Inh (TESK1): 30% | %Inh (TGFBR1; [1]): 0% | %Inh (TGFBR2): 1% | %Inh (TIE1): 0% | %Inh (TIE2): 12% | %Inh (TLK1): 10% | %Inh (TLK2): 0% | %Inh (TNIK): 0% | %Inh (TNK1): 0% | %Inh (TNK2): 0% | %Inh (TNNI3K): 0% | %Inh (TRKA): 12% | %Inh (TRKB): 0% | %Inh (TRKC): 0% | %Inh (TRPM6): 21% | %Inh (TSSK1B): 22%

O=C(NOCC1CC1)c1ccc(F)c(F)c1Nc1ccc(I)cc1Cl
%Inh (TAOK2): 0% | %Inh (TAOK3): 0% | %Inh (TBK1): 0% | %Inh (TEC): 0% | %Inh (TESK1): 4% | %Inh (TGFBR1; [1]): 0% | %Inh (TGFBR2): 0% | %Inh (TIE1): 0% | %Inh (TIE2): 0% | %Inh (TLK1): 3% | %Inh (TLK2): 0% | %Inh (TNIK): 2% | %Inh (TNK1): 26% | %Inh (TNK2): 0% | %Inh (TNNI3K): 0% | %Inh (TRKA): 0% | %Inh (TRKB): 0% | %Inh (TRKC): 0% | %Inh (TRPM6): 0% | %Inh (TSSK1B): 0%

CC(C)(CN)c1nc(-c2ccc(Cl)c(O)c2)c(-c2ccncc2)[nH]1.O=C(O)C(F)(F)F [SB-477794]
%Inh (TAOK2): 0% | %Inh (TAOK3; 1 µM): 6% and 0% | %Inh (TBK1; 1 µM): 0% and 5% | %Inh (TEC; 1 µM): 13% and 0% | %Inh (TESK1; 1 µM): 100% and 56% | %Inh (TGFBR1; concentration: 1 μM, replicates: in singlicate, 1 µM): 98.8% and 96.2% | %Inh (TGFBR2; 1 µM): 99.2% and 99.6% | %Inh (TIE1; 1 µM): 1% and 0% | %Inh (TIE2; 1 µM): 3% and 22% | %Inh (TLK1; 1 µM): 20% and 11% | %Inh (TLK2; 1 µM): 10% and 4% | %Inh (TNIK; 1 µM): 89% and 87% | %Inh (TNK1; 1 µM): 0% and 84% | %Inh (TNK2; 1 µM): 0% and 5% | %Inh (TNNI3K; 1 µM): 85% and 77% | %Inh (TRKA; 1 µM): 0% and 49% | %Inh (TRKB; 1 µM): 75% and 32% | %Inh (TRKC; 1 µM): 55% and 46% | %Inh (TRPM6; 1 µM): 69% and 54% | %Inh (TSSK1B; 1 µM): 17% and 0%

c1ccc(-c2cc(-c3c[nH]nc3-c3ccccn3)ccn2)cc1 [GW576604]
%Inh (TAOK2): 0% | %Inh (TAOK3): 0% | %Inh (TBK1): 5% | %Inh (TEC): 0% | %Inh (TESK1): 9% | %Inh (TGFBR1; 1 µM): 75% | %Inh (TGFBR2): 62% | %Inh (TIE1): 0% | %Inh (TIE2): 0% | %Inh (TLK1): 1% | %Inh (TLK2): 0% | %Inh (TNIK): 72% | %Inh (TNK1): 0% | %Inh (TNK2): 1% | %Inh (TNNI3K): 89% | %Inh (TRKA): 54% | %Inh (TRKB): 25% | %Inh (TRKC): 0% | %Inh (TRPM6): 11% | %Inh (TSSK1B): 3%

COc1cc2ncn(-c3cc(OCc4sccc4Cl)c(C(N)=O)s3)c2cc1OC [GSK448459]
%Inh (TAOK2): 0% | %Inh (TAOK3): 0% | %Inh (TBK1): 15% | %Inh (TEC): 5% | %Inh (TESK1): 0% | %Inh (TGFBR1; [1]): 11% | %Inh (TGFBR2): 0% | %Inh (TIE1): 36% | %Inh (TIE2): 0% | %Inh (TLK1): 0% | %Inh (TLK2): 0% | %Inh (TNIK): 74% | %Inh (TNK1): 0% | %Inh (TNK2): 24% | %Inh (TNNI3K): 0% | %Inh (TRKA): 47% | %Inh (TRKB): 25% | %Inh (TRKC): 14% | %Inh (TRPM6): 0% | %Inh (TSSK1B): 1%
